Experimental data from PubChem BioAssay (NCI).
The panel holds about 79,000 compounds, 15% with a hit somewhere; the sample as a whole holds those more often. Unmarked numbers belong to inactive results. Calls of active or inactive are those of the source. No stated cut-off is given here; in the data, active means growth inhibition above about 70%; inactive means the rest.

Assay: NCI Yeast Anticancer Drug Screen. Data for the wt2 strain (AID 169);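 further: 0% = growth of vehicle-treated yeast cultures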
Conditions: S. cerevisiae wt2 strain growth inhibition; at 33.0 µM; active compounds read high
In short: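 Against vehicle-treated controls, the growth of yeast exposed to each compound was compared, and the inhibition was recorded.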

SMILES	growth inhibition
O=C1/C(=C/c2ccccc2)CCCC1CN1CCCCC1 (stereo not given)	79% (active)
C#CCN(Cc1ccc2nc(N)[nH]c(=O)c2c1)c1ccc(C(=O)NC(CCC(=O)O)C(=O)O)cc1 (stereo not given)	21%
CCOC1(c2cccc([N+](=O)[O-])c2)c2ccccc2Oc2ccccc21	2%
O=C(O)CNC(=S)Nc1ccccc1	31%
C[Si](C)(C)/C=C/CCNC(C#N)c1ccccc1 (stereo not given)	36%
CCCCCCCCCCCCCCCCOP(=O)(O)OCC(N)C(=O)O (stereo not given)	-22%
CC1=C(C(=O)NCc2ccccc2)C(c2ccccc2)C(C(=O)NCc2ccccc2)=C(C)N1	10%
O=[N+]([O-])c1cc(S(=O)(=O)Nc2ccccc2)ccc1Nc1ccccc1	92% (active)
COc1cc2ccnc(-c3c4ccccc4c(N)c4c(OC)c(OC)ccc34)c2cc1OC	4%
CCOC(=O)C(Br)C(Br)c1ccccc1Cl (stereo not given)	99% (active)
CCOC(=O)C1=C(C)NC(C)=C(C(=O)OCCNC(=O)c2ccc(N=[N+]=[N-])cc2)C1c1ccccc1C(F)(F)F (stereo not given)	5%
COc1c(O)c(C=O)c(Br)c(C=O)c1O	30%
Cc1c(C)c(C)c(CSC(=N)N)c(C)c1C	57%
O=C(CSC(=S)N1CCCCC1)Nc1nc2c(s1)CCCC2	22%
CNC(=O)OCc1c(COC(=O)NC)c(-c2ccc(Cl)cc2)n2c1CCC2	-10%
CC(=O)OC1CC2C(C)(C)C(=O)C=C[C@]2(C)C2CCC3(C)C(=CCC3[C@H](CO)C[C@H](O)C(=O)C(C)(C)O)[C@]12C (stereo not given in full)	86% (active)
CCCCCCOC(=O)NCCOC(=O)Nc1ccccc1	0%
Cc1nc(Nc2ccccc2[N+](=O)[O-])sc1C(=O)CC(=O)C(=O)Nc1c(C(C)C)cccc1C(C)C	2%
O=[N+]([O-])c1cccc2nc3ccccc3c(NCCCn3ccnc3[N+](=O)[O-])c12	74% (active)
CCCCCCC(O)CNCc1ccnc2ccc(OC)cc12 (stereo not given)	14%
Cc1c2cccc(Sc3ccccc3)c2c2c3c(cccc13)[S+](c1ccccc1)C2 (stereo not given)	95% (active)
C=C1CCC(O)C/C1=C/C=C1\CCCC2(C)C1CCC2C(C)CCCC(C)C (stereo not given)	-27%
NC1=NNC2(C(N)=N1)c1ccccc1-c1ccccc12	-2%
COC(=O)NC1C(C)OC(OC2C/C=C(/C)C3C=CC4C(OC5CC(OC6CC(O)C(OC7CC(O)C(OC)C(C)O7)C(C)O6)C(O)C(C)O5)C(C)CC(C)C4C3(C)/C(O)=C3\C(=O)OC4(CC(C)C(CO)=CC4/C=C\2C)C3=O)CC1(C)[N+](=O)[O-] (stereo not given)	-30%
COc1ccc(N=CN(C)C)c(C)c1	87% (active)
O=C(Oc1ccc2c(c1)CN(Cc1ccccc1)CO2)c1ccccc1	23%
CN(C)[C@@H]1C(=O)C(C(N)=O)=C(O)[C@@]2(O)C(=O)C3=C(O)c4c(O)cccc4C[C@H]3C[C@@H]12	99% (active)
O=[N+]([O-])c1ccc2c(c1)/C(=N/N=C1c3ccccc3Cc3ccccc31)c1cc([N+](=O)[O-])cc([N+](=O)[O-])c1-2	98% (active)
Cc1nc2c(Br)cc(Br)cc2c(=O)n1-c1ccccc1NC1OCC(O)C(O)C1O (stereo not given)	43%
Cc1cc(N(CCOS(C)(=O)=O)CCOS(C)(=O)=O)ccc1C=Nc1ccc(-c2nc(Cc3ccccc3)sc2C)cc1	92% (active)
